For some of these results: Results with a measured potency or affinity are listed apart.

What all share (design): scale not given: direction of the effect not stated beside the values
Assay [1] has as its target Protein translocase subunit SecA (Escherichia coli (strain K12)) (UniProt P10408). As to the kind of experiment: Assay to Identify E. coli SecA ATPase Inhibitors. Format: functional. To be noted: 30 µM.
The target of assay [2] is T1, Ubiquitin-activating enzyme e1, putative (Leishmania donovani (strain BPK282A1)) (UniProt E9BSI1).
T1 sequence (whole entry): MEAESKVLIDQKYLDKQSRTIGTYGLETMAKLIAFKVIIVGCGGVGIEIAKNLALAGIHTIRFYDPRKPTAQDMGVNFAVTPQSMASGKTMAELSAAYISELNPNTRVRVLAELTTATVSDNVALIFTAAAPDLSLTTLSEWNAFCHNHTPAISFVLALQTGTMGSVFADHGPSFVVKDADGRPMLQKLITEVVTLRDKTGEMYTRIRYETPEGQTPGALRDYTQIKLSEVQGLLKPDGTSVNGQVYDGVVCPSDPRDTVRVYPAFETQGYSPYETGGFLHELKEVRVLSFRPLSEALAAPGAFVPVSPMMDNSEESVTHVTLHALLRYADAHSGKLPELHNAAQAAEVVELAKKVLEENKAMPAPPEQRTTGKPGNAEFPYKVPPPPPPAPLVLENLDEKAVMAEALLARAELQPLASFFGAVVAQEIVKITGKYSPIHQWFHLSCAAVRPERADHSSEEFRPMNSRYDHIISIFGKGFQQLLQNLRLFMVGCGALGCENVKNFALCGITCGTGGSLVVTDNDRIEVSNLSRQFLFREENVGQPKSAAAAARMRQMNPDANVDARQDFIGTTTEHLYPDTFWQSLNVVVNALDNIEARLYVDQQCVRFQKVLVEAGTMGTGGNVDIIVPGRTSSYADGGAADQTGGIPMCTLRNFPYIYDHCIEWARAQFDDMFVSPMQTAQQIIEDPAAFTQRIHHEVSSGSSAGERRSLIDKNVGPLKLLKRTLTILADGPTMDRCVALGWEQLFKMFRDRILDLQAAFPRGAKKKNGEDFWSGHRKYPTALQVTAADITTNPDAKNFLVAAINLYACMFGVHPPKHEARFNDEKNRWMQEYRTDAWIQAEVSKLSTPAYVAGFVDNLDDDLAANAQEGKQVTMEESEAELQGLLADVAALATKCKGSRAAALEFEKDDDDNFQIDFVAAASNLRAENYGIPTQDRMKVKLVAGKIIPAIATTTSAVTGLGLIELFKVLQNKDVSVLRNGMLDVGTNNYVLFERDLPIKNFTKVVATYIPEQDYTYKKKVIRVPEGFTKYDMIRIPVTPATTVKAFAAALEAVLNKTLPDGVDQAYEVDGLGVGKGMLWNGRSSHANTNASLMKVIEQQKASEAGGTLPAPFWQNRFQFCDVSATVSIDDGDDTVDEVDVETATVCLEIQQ
Put plainly: Leishmania donovani Ubiquitin Activating Enzyme (LdE1). To be noted: 30 µM. Format: functional.

Assay [3] addresses AMP-activated protein kinase, AMPK (Homo sapiens) (UniProt P54646+O43741+P54619+Q9UGJ0+Q9Y478+Q13131+Q9UGI9). Put plainly: AMP-dependent Kinase enzyme assay. An in vitro enzyme assay that detects ADP turnover that is directly proportional to AMPK activity. This uses naive AMPK that is activated during the assay with MK-8722. Format: functional. To be noted: 30 µM.
Assay [4] has as its target Sialic acid-binding Ig-like lectin 9 (Homo sapiens) (UniProt Q9Y336). Put plainly: Hs-Siglec9 ALPHAscreen SOP 20170721. To be noted: 10 µM. In general terms: Alpha assays give light when donor and acceptor beads are brought close together.
In assay [5] the test system is Trypanosoma cruzi. As to the kind of experiment: Trypanosoma cruzi phosphomannomutase and mannose-1-phosphate guanylyltransferase assay. Particulars: 10 µM. Format: functional.
Assay [6] concerns the target T2, Arginase-2, mitochondrial (Homo sapiens) (UniProt P78540).
T2 sequence (whole entry): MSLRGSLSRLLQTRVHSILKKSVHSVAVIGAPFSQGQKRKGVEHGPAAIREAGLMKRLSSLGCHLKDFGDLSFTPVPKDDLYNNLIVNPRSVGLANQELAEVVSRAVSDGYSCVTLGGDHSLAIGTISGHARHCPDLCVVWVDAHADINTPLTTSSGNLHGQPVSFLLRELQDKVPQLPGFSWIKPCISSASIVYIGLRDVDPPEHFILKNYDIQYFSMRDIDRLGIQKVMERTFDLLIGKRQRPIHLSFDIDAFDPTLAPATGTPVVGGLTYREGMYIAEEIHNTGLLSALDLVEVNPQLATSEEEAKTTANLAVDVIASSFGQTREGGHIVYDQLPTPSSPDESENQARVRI
As to the kind of experiment: in vitro enzyme assay to detect the production of urea directly proportional to the activity of Arginase II. Further: in the data most compounds retested in dose-response had high values. The assay is classed as functional. Particulars: 33.3 µM.

The target in assay [7] is T3, Proteasome subunit beta (Trypanosoma cruzi) (UniProt O96673).
T3 sequence (whole entry): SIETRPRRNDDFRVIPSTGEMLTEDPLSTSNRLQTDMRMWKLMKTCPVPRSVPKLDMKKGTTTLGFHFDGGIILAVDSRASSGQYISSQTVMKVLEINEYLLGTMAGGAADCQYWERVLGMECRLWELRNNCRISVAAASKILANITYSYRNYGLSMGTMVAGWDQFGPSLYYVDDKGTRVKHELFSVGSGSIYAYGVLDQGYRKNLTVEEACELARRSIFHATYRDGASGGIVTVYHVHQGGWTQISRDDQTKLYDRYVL
Put plainly: Trypanosoma cruzi proteasome chymotrypsin-like activity (TcProtChymo) assay. Further: in the data most compounds retested in dose-response had high values. Format: functional. Particulars: 9.37 µM.

Assay [8] is filed under the species Homo sapiens. Put plainly: To identify inhibition of the IFN signalling (Jak-Stat) pathway via expression of an eGFP reporter gene under the control of an IFN-stimulated response element (ISRE) containing MxA promoter. The assay is classed as functional. Particulars: 30 µM.
For assay [9], the target named is T4, Tyrosyl-tRNA synthetase, putative (Trypanosoma cruzi (strain CL Brener)) (UniProt Q4DSP6).
T4 sequence (whole entry): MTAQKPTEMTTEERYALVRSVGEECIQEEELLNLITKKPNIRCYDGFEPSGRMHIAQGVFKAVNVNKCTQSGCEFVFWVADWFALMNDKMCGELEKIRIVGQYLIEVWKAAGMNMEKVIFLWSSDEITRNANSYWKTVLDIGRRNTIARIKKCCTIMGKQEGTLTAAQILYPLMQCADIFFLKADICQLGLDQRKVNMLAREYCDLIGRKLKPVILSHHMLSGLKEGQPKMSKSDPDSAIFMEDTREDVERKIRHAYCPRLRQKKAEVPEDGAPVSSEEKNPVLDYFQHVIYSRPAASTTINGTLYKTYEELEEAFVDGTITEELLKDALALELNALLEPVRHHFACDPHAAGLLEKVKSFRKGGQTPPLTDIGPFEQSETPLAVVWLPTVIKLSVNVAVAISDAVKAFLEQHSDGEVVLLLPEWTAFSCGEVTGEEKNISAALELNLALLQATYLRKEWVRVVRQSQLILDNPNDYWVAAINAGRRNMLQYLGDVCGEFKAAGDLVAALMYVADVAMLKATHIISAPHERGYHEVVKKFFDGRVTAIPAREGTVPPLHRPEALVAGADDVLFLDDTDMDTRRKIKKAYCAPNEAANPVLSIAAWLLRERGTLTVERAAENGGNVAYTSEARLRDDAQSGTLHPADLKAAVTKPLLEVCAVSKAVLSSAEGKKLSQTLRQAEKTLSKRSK
Put plainly: Trypanosoma cruzi tyrosyl tRNA synthetase (TcYRS) _High Tyrosine SOP. Further: in the data most compounds retested in dose-response had high values. Format: functional. Particulars: 30 µM.

The target of assay [10] is T4, Tyrosyl-tRNA synthetase, putative (Trypanosoma cruzi (strain CL Brener)). As to the kind of experiment: Trypanosoma cruzi tyrosyl tRNA synthetase (TcYRS) SOP. Format: functional. To be noted: 30 µM.
The target in assay [11] is Chromo domain-containing protein 1 (Saccharomyces cerevisiae (strain ATCC 204508 / S288c) (Baker's yeast)) (UniProt P32657). As to the kind of experiment: ScCHD-1 Enzyme Inhibition Assay. Further: in the data most compounds retested in dose-response had high values. Format: functional. Particulars: 30 µM.
Sequence of Chromo domain-containing protein 1 (Saccharomyces cerevisiae (strain ATCC 204508 / S288c) (Baker's yeast)) (P32657 whole entry, the tested form may be a part): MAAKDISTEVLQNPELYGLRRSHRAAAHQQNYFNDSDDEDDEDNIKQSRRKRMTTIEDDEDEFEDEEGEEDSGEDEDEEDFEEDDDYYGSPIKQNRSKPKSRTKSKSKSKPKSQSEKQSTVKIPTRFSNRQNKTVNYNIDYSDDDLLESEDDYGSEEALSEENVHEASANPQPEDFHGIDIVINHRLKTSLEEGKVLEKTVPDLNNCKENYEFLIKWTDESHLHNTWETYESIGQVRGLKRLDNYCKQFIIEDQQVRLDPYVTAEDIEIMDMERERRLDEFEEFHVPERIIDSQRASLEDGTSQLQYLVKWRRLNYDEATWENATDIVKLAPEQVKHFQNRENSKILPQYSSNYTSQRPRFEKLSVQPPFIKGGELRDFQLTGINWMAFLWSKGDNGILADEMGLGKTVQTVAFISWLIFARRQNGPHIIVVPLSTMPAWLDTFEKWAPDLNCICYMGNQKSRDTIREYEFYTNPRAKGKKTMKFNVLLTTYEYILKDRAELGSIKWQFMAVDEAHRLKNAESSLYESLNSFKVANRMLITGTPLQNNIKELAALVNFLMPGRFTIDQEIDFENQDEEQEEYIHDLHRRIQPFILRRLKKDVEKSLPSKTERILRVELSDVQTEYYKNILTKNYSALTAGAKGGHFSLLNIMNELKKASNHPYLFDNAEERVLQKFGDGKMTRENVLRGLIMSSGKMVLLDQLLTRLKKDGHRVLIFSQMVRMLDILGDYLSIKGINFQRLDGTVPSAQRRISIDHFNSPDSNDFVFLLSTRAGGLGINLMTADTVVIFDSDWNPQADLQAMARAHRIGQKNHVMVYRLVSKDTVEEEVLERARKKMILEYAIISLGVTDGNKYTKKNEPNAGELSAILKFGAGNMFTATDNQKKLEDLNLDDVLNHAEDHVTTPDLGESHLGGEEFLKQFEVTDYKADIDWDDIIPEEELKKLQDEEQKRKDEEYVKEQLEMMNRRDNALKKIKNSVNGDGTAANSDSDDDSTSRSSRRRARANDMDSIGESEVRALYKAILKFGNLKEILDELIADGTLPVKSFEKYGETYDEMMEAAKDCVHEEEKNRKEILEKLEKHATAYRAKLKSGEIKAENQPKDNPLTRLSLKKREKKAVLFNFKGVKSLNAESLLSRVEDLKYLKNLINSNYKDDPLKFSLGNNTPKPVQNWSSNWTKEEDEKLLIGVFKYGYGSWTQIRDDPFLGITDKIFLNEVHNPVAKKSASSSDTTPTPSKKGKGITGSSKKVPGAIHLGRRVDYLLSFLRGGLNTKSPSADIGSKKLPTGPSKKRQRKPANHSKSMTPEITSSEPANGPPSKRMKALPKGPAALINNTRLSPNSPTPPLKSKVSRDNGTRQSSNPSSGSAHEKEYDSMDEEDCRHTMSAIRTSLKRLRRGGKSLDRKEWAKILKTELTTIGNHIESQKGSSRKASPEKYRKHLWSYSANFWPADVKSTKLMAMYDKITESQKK

Sequence of Sialic acid-binding Ig-like lectin 9 (Homo sapiens) (Q9Y336 whole entry): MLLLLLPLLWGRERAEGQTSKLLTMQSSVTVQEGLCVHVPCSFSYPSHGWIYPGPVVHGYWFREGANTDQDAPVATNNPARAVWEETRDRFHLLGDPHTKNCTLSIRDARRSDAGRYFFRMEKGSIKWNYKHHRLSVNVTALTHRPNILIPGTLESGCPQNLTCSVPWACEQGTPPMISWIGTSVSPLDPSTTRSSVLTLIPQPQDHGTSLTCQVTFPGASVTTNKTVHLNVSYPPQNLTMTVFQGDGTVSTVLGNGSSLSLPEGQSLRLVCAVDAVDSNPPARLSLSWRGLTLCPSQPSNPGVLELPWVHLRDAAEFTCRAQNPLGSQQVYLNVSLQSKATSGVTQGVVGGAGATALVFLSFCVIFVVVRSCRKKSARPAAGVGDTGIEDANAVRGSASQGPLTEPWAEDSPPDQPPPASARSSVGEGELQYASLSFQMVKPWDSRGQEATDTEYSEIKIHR
Sequence of Protein translocase subunit SecA (Escherichia coli (strain K12)) (P10408 whole entry): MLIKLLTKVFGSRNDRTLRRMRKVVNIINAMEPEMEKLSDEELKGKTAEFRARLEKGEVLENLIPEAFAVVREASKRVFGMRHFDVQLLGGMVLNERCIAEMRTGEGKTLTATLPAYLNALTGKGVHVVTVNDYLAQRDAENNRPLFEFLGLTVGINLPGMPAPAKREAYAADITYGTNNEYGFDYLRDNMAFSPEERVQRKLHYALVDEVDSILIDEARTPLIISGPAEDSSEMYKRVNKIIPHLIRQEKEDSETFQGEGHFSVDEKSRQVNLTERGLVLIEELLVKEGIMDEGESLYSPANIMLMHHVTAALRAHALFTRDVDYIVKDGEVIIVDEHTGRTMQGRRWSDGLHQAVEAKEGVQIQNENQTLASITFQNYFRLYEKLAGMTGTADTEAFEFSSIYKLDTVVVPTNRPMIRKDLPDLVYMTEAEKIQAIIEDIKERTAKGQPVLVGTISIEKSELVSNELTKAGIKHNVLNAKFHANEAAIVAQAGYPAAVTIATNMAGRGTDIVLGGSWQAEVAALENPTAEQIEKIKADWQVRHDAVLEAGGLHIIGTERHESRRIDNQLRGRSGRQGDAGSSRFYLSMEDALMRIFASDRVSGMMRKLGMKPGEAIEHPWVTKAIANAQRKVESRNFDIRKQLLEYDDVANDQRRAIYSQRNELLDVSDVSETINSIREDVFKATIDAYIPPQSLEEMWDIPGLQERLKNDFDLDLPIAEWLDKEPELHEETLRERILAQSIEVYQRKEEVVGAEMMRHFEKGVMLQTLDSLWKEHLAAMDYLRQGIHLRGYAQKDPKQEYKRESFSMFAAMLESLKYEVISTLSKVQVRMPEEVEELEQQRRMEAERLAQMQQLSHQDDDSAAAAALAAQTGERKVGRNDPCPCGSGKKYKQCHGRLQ

With `Cc1nc(N2CCCC2)nc2c1CN(C(C)C)CC2`, the Percent Effect is -5.79% in [1]; 21.3% in assay [2]; -1.49% in assay [3]; 4.47% in assay [4]; 3.28% in assay [5]; -51.8% in [6]. Besides, the Percent Effect was 1.71% in assay [7]; -7.95% in assay [8]; 6.25% in assay [9]; 17.5% in assay [10]; -11.2% in [11].

`Cc1cnn(CCC(=O)N2CCCN(c3ncccc3C#N)CC2)c1`: the Percent Effect is -7.15% in [1]; 19% in assay [2]; -1.68% in [3]; 6.67% in [4]; -1.74% in assay [5]; -0.215% in assay [6]. The Percent Effect in [7] was 9.61%; in [8] it was -1.81%; in assay [9], 4.17%; in assay [10], 20.2%; in [11], -30.4%.

With `COc1ccccc1C1CNC(=O)c2nc(-c3ncc[nH]3)[nH]c2C1` (stereo unspecified), the Percent Effect in assay [1] is -0.895%; in [2], 16.2%; in [3], -2.89%; in [4], 12.1%; in assay [5] it was 7.14%; in [6], 4.29%. Further, the Percent Effect is 14.3% in assay [7]; 20.7% in assay [8]; 14.3% in assay [9]; 29.3% in [10]; -3.23% in assay [11].

As for `c1cnn(Cc2cn3c(n2)CN(Cc2nccs2)CC3)c1`, the Percent Effect is -2.43% in assay [1]; -36.4% in assay [2]; -0.581% in [3]; -1.53% in [4]; 5.23% in [5]; 5.81% in [6]. Further, the Percent Effect in assay [7] was 12.2%; in assay [8], 4.15%; in assay [9] it was 9.52%; in assay [10], 26.9%; in assay [11], -6.74%.

Turning to `CCn1nnc2c1C(COC)CN(C(=O)COc1ccccc1)C2` (stereo unspecified), the Percent Effect was -3.61% in assay [1]; 0% in assay [2]; -1.01% in [3]; -0.576% in [4]; -2.73% in assay [5]; 0% in [6]. The Percent Effect in assay [7] is 10.4%; in [8] it was -3.63%; in [9], 5.94%; in [10] it was 3.66%; in assay [11], 9.82%.

On to `O=C(CS(=O)(=O)CC1CCCCC1)NC1CCCCNC1=O` (stereo unspecified), for which the Percent Effect in assay [1] is -5.08%; in assay [2], 2.6%; in assay [3], -1.46%; in assay [4], 5.38%; in assay [5] it was 4.49%; in assay [6], -6.05%. The Percent Effect in assay [7] is -2.7%; in assay [8], -1.34%; in assay [9], 0%; in assay [10], 9.76%; in assay [11] it was 83.8%.

Turning to `NC(=O)c1ccc(OCC(=O)N2CCCC(n3cccn3)C2)cc1` (stereo unspecified), the Percent Effect in assay [1] was -3.58%; in assay [2] it was 15.6%; in assay [3] it was 6.85%; in [4], 2.82%; in [5], -2.06%; in assay [6], 1.9%. Further, the Percent Effect in [7] was 7.2%; in assay [8] it was 1.54%; in assay [9], 7.62%; in assay [10] it was 14.1%; in assay [11], -7.55%.

Take `COc1ccc(Br)c(C(=O)N2CCC(c3n[nH]c(C4CC4)n3)CC2)c1`: the Percent Effect in assay [1] is -4.1%; in [2], 16.5%; in assay [3] it was 1.39%; in [4], 2.29%; in assay [5], 0.513%; in assay [6] it was -3.23%. Also, the Percent Effect in [7] is 11.8%; in [8], 4.22%; in assay [9], 4.17%; in [10], 25.3%; in assay [11] it was -27.6%.

For the molecule `CCc1ccc(OCC(O)CN2CCN(S(C)(=O)=O)CC2)cc1` (stereo unspecified), the Percent Effect in assay [1] was -7.02%; in assay [2], 7.79%; in assay [3], 3.94%; in [4] it was -12.9%; in [5] it was -6.56%; in assay [6] it was -3.58%. The Percent Effect was 3.96% in [7]; 16% in [8]; 0.952% in assay [9]; 2.35% in assay [10]; -21.6% in assay [11].

For the molecule `CCc1nccn1C1CCCN(C(=O)c2ccc3[nH]c(=O)[nH]c3c2)C1` (stereo unspecified), the Percent Effect in [1] was -10.8%; in [2] it was 7.79%; in assay [3], -15.1%; in assay [4], 18.9%; in [5], 8.24%; in assay [6] it was 2.85%. The Percent Effect in assay [7] is 5.41%; in assay [8], 14.2%; in assay [9], 8.74%; in assay [10], 21.9%; in [11], -4.1%.

`Cc1nnc(N2CC[C@H]3C[C@H](C(=O)N4CCOCC4)O[C@H]3C2)s1`: the Percent Effect in assay [1] is -2.55%; in [2], 0%; in assay [3], 5.32%; in assay [4], 2.05%; in assay [5] it was 0.0978%; in assay [6] it was -0.955%. Also, the Percent Effect in assay [7] is 14.6%; in assay [8] it was -19.4%; in assay [9], 1.08%; in assay [10], 5.13%; in assay [11], 1.53%.
